Source: PubChem (several laboratories)
Shn3 inh set2: inhibitors of Schnurri-3 3'UTR reporter in osteoblasts. Clone20 osteoblast Shn3 3'UTR firefly luciferase, 24 h. inhibition, % at 12.5 µM. 360,000 tested, 0.52% active;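 active = mean inhibition of at least 75% with every replicate also reaching 75%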
Peg3 promoter: reduces Peg3 promoter-driven luciferase expression in HeLa | HeLa PEG-Prom luciferase reporter, luminescence, overnight | inhibition, % at 20 µM | 360,000 tested, 1.7% active | AID 588405;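 active = inhibition of at least 50% at 20 µM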
MITF TRPM1 inh: MITF TRPM1 promoter inhibition in SK-MEL-5 cells | SK-MEL-5 TRPM1 promoter luciferase, 24 h | inhibition, % at 12.5 µM | 330,000 tested, 0.83% active;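 active = mean inhibition across replicates of 60% or more, whatever share of single replicates reaches that level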
KKLEB cytotox: reduces viability of KKLEB cystic fibrosis airway cells; KKLEB CF airway cells viability, ATPlite luminescence, overnight; active compounds read low; cells stimulated with P. aeruginosa culture filtrate; activity change (cytotoxicity), % at 5 µM; 360,000 tested, 0.36% active;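 active = corrected activity change at or below -50% at 5 µM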
LMP1 NFkB inh: reduces LMP1-driven NF-kappaB luciferase signal; LMP1-induced NF-kappaB luciferase reporter cells, luminescence; inhibition, % at 12.5 µM; AID 504558; 350,000 tested, 0.69% active; in the data active = inhibition above about 41%
CF NFkB inh: cystic fibrosis NF-kB activation inhibition; 360,000 tested, 0.86% active; AID 588850; KKLEB NF-kB-GFP reporter, PAF-induced, GFP fluorescence overnight; inhibition, % at 5 µM;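 active = at least 50% inhibition at 5 µM, scaled per plate between neutral and stimulator controls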;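 note: PAF is a Pseudomonas aeruginosa culture filtrate used as stimulus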
Numbers stand for hits; - = inactive; . = not tested or not shown. Most compounds without a hit are left out; they make up all but 2.9% or so of the library.

SMILES | Shn3 inh set2 | Peg3 promoter | MITF TRPM1 inh | KKLEB cytotox | LMP1 NFkB inh | CF NFkB inh
CCOc1ccc(CNC(=O)C2CCN(S(=O)(=O)N3CCC(C)CC3)CC2)cc1OC | - | - | . | - | - | -
CSc1ccc(OC2(C)CCN(Cc3ccc(-c4ccccn4)cc3)C2)cc1 (centres undefined) | - | - | . | - | . | -
CC(CC(=O)c1ccc(F)cc1)N1CCN(c2ccccc2)CC1 (centres undefined) | - | - | - | - | - | -
COc1ccc(C(=O)NCC(c2ccco2)N2CCOCC2)cc1 (centres undefined) | - | - | . | - | - | -
CC(=O)Nc1ccc(OCCCNC(=O)c2c(-c3ccccc3)noc2C)cc1 | - | - | - | - | 57.7 | -
Cc1ccsc1C(=O)OCC(=O)c1cc(C)n(C)c1C | - | - | - | - | 51 | -
O=C(Nc1ccccc1Cc1ccccc1)c1ccccc1NS(=O)(=O)c1ccc(Cl)s1 | - | - | - | - | - | 63
Cc1ccc(NC(=O)c2ccccc2NS(=O)(=O)c2ccc(Cl)s2)cc1 | - | - | - | - | - | 60
Cc1ccc(OCC(=O)N/N=C/c2ccc([N+](=O)[O-])o2)cc1 | - | - | 64 | - | - | -
O=C(Nc1cccc(Cl)c1)c1ccccc1 | - | - | - | - | - | -
CN(C)CC/C=C1\c2ccccc2COc2ccccc21 | - | - | - | -56 | - | -
COc1cccc(-c2csc(N3CCN(C(=O)Nc4ccccc4Cl)CC3)n2)c1 | - | - | - | - | - | -
COc1ccc2cc(-c3cc(C(=O)OCC(=O)Nc4c(C)n(C)n(-c5ccccc5)c4=O)c4ccccc4n3)ccc2c1 | - | - | - | - | 58 | -
O=C(Nc1ccc(N2CCOCC2)cc1)c1ccc([N+](=O)[O-])o1 | - | 102.4 | - | - | - | -
Cc1sc2ncnc(N3CCC(C(=O)N(C)CC(=O)Nc4ccc(Cl)c(C(F)(F)F)c4)CC3)c2c1C | - | 64.4 | - | - | - | -
Cc1ccc(C)c(NC(=O)CN(C)C(=O)c2ccc(COc3ccccc3)cc2)c1 | - | - | . | - | - | -
O=C1Nc2ccccc2C1=Nc1ccccc1-c1ccccc1 | - | - | - | - | 78 | -
CCOC(=O)N1CCN(S(=O)(=O)c2ccc(C(=O)Nc3nnc(C4CC4)o3)cc2)CC1 | - | - | - | - | - | -
c1ccc(-c2csc3ncnc(NCCN4CCOCC4)c23)cc1 | - | - | - | - | - | -
CCCOc1ccc(/C=C2/C(=O)ON=C2C)cc1Cl | - | 64.7 | - | - | - | -
Cc1cc(C)c(S(=O)(=O)N2CCN(C(=O)CCOc3ccccc3C)CC2)c(C)c1 | - | - | . | - | 64 | -
Cc1noc(C)c1C(=O)OC(C)C(=O)c1c[nH]c2ccccc12 (centres undefined) | - | - | . | - | - | -
Cc1ccc2c(C)nc(Nc3nc(CSc4nc5ccccc5[nH]4)cc(=O)[nH]3)nc2c1 | - | 109 | 80 | -58 | - | 99
Cc1cc(C)n(-c2nc(NC(C)(C)C)nc(NC(C)(C)C)n2)n1 | - | - | - | - | - | -
CCCc1nc2ccccc2c(C(=O)OCC(=O)Nc2cccc(S(=O)(=O)N3CCOCC3)c2)c1CC | - | 53.0 | - | - | - | -
CC(=O)c1ccc(OCC(=O)N(CCC2=CCCCC2)c2c(N)n(Cc3ccccc3)c(=O)[nH]c2=O)cc1 | - | - | - | - | - | -
Oc1ccc(C[C@H]2CNC(=S)N2CC2CCCN2C[C@H](Cc2ccc(O)cc2)N2C[C@H](Cc3ccccc3)N(CCc3ccccc3)C2=S)cc1 (some centres undefined) | - | - | - | - | - | -
COc1cccc(C(NC(C)=O)c2ccc3cccnc3c2O)c1 (centres undefined) | - | - | 84 | - | 50 | -
Cc1ccc(Cl)c(NC(=O)COC(=O)c2ccccc2C(=O)c2ccc(Cl)c([N+](=O)[O-])c2)c1Cl | - | 99.8 | 87.3 | -99.0 | 72.9 | 94.5
O=C(NCCc1ccccc1)C1Cc2c(-c3ccc4c(c3)OCO4)ccnc2O1 (centres undefined) | - | - | . | - | . | -
